# Data from PubChem BioAssay AID1159580 (chemical genetic matrix, 2015).
# The campaign covered roughly 5,500 compounds. About 2,000 (36%) were called active. Inconclusive results (about 18%) are left out. The list shows a part of the results. Values without a mark were called inactive. No stated cut-off is given here; in the data, active means normalized growth mostly below about 0.91 (no sharp cut-off); inconclusive means no clear call, values can overlap the other calls; inactive means mostly above about 0.92.
# Assay: chemical genetic growth profiling, strain panel (AID 1159580);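 further: tested at 20 µM; growth read once vehicle control cultures reached saturation at 30 °C; 1 = growth at the plate median or of vehicle wells; lower values mean less growth of the strain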
# Conditions: S. cerevisiae deletion strains, growth OD
# [1] = locus YDL101C, strain DUN1, active compounds read low
# [2] = locus YHR030C, strain SLT2, active compounds read low
smiles,measurement,setting,value
CC(C)(O)C#Cc1ccc(/C=N\Nc2ccccc2)cc1,normalized growth,"locus YAR019C, strain CDC15, active compounds read low",0.966
same,normalized growth,"locus YBL105C, strain PKC1, active compounds read low",0.963
same,normalized growth,"locus YBR135W, strain CKS1, active compounds read low",0.952
same,normalized growth,"locus YBR136W, strain MEC1, active compounds read low",0.954
same,normalized growth,"locus YBR160W, strain CDC28, active compounds read low",0.954
same,normalized growth,"locus YDL017W, strain CDC7, active compounds read low",0.961
same,normalized growth,"locus YDL028C, strain MPS1, active compounds read low",0.952
same,normalized growth,[1],0.954
same,normalized growth,"locus YDL108W, strain KIN28, active compounds read low",0.965
same,normalized growth,"locus YDL132W, strain cdc53, active compounds read low",0.949
same,normalized growth,"locus YDL214C, strain PRR2, active compounds read low",0.822
same,normalized growth,"locus YDR052C, strain DBF4, active compounds read low",0.955
same,normalized growth,"locus YDR054C, strain cdc34, active compounds read low",0.957
same,normalized growth,"locus YDR226W, strain ADK1, active compounds read low",0.968
same,normalized growth,"locus YDR477W, strain SNF1, active compounds read low",0.767
same,normalized growth,"locus YER123W, strain YCK3, active compounds read low",0.569 (active)
same,normalized growth,"locus YER133W, strain GLC7, active compounds read low",0.799
same,normalized growth,"locus YFL009W, strain cdc4, active compounds read low",0.948
same,normalized growth,"locus YFL029C, strain CAK1, active compounds read low",0.957
same,normalized growth,"locus YFR003C, strain YPI1, active compounds read low",0.957
same,normalized growth,"locus YFR019W, strain FAB1, active compounds read low",0.589 (active)
same,normalized growth,"locus YFR028C, strain CDC14, active compounds read low",0.965
same,normalized growth,"locus YGR040W, strain KSS1, active compounds read low",0.784
same,normalized growth,"locus YGR052W, strain FMP48, active compounds read low",0.716
same,normalized growth,"locus YGR092W, strain DBF2, active compounds read low",0.13 (active)
same,normalized growth,[2],0.507 (active)
same,normalized growth,"locus YHR079C, strain IRE1, active compounds read low",0.585
same,normalized growth,"locus YHR082C, strain KSP1, active compounds read low",0.795
same,normalized growth,"locus YHR205W, strain SCH9, active compounds read low",0.88
same,normalized growth,"locus YIL147C, strain SLN1, active compounds read low",0.954
same,normalized growth,"locus YJL095W, strain BCK1, active compounds read low",0.497 (active)
same,normalized growth,"locus YJL128C, strain PBS2, active compounds read low",0.995
same,normalized growth,"locus YJR016C, strain ILV3, active compounds read low",0.948
same,normalized growth,"locus YJR066W, strain TOR1 (second series), active compounds read low",0.557 (active)
same,normalized growth,"locus YJR066W, strain TOR1, active compounds read low",0.644
same,normalized growth,"locus YKL048C, strain ELM1, active compounds read low",0.756 (active)
same,normalized growth,"locus YKL101W, strain HSL1, active compounds read low",0.78
same,normalized growth,"locus YKL193C, strain SDS22, active compounds read low",0.954
same,normalized growth,"locus YKL203C, strain TOR2, active compounds read low",0.831
same,normalized growth,"locus YLR113W, strain HOG1, active compounds read low",0.718 (active)
same,normalized growth,"locus YLR133W, strain CKI1, active compounds read low",0.798
same,normalized growth,"locus YML070W, strain DAK1, active compounds read low",0.556 (active)
same,normalized growth,"locus YMR001C, strain CDC5, active compounds read low",0.96
same,normalized growth,"locus YMR205C, strain PFK2 (second series), active compounds read low",0.872
same,normalized growth,"locus YMR277W, strain FCP1, active compounds read low",0.963
same,normalized growth,"locus YNL006W, strain LST8, active compounds read low",0.954
same,normalized growth,"locus YNL020C, strain ARK1, active compounds read low",0.811
same,normalized growth,"locus YNL161W, strain CBK1, active compounds read low",0.954
same,normalized growth,"locus YNL183C, strain NPR1, active compounds read low",0.735
same,normalized growth,"locus YNL207W, strain RIO2, active compounds read low",0.958
same,normalized growth,"locus YNL222W, strain SSU72, active compounds read low",0.953
same,normalized growth,"locus YNL307C, strain MCK1 (second series), active compounds read low",0.41 (active)
same,normalized growth,"locus YOL078W, strain AVO1, active compounds read low",0.952
same,normalized growth,"locus YOL136C, strain PFK27, active compounds read low",0.614 (active)
same,normalized growth,"locus YOR061W, strain CKA2, active compounds read low",0.366 (active)
same,normalized growth,"locus YOR119C, strain RIO1, active compounds read low",0.799
same,normalized growth,"locus YOR231W, strain MKK1, active compounds read low",0.551 (active)
same,normalized growth,"locus YOR329C, strain SCD5, active compounds read low",0.955
same,normalized growth,"locus YPL031C, strain PHO85, active compounds read low",0.686
same,normalized growth,"locus YPL153C, strain RAD53, active compounds read low",0.565 (active)
same,normalized growth,"locus YPL204W, strain HRR25, active compounds read low",0.602 (active)
same,normalized growth,"locus YPL209C, strain IPL1, active compounds read low",0.959
same,normalized growth,"locus YPL256C, strain CLN2, active compounds read low",0.766 (active)
same,normalized growth,"locus YPR025C, strain CCL1, active compounds read low",0.948
same,normalized growth,"locus YPR106W, strain ISR1, active compounds read low",0.974
same,normalized growth,"locus YPR111W, strain DBF20, active compounds read low",0.968
same,normalized growth,"strain NNK1, active compounds read low",0.979
same,normalized growth,"strain TSCII, active compounds read low",0.951
CC(C)(O)C#Cc1ccc(/C=N\O)cc1,normalized growth,"locus YAL013W, strain DEP1, active compounds read low",1.01
same,normalized growth,"locus YBR229C, strain ROT2, active compounds read low",0.996
same,normalized growth,[1],0.99
same,normalized growth,"locus YDL134C, strain PPH21, active compounds read low",0.981
same,normalized growth,"locus YDR150W, strain NUM1, active compounds read low",0.938
same,normalized growth,"locus YEL061C, strain CIN8, active compounds read low",0.984
same,normalized growth,"locus YGR078C, strain PAC10, active compounds read low",1.03
same,normalized growth,[2],1
same,normalized growth,"locus YHR087W, strain rtc3, active compounds read low",0.988
same,normalized growth,"locus YJR043C, strain POL32, active compounds read low",1.02
same,normalized growth,"locus YJR075W, strain HOC1, active compounds read low",0.992
same,normalized growth,"locus YKL190W, strain CNB1, active compounds read low",1
same,normalized growth,"locus YLR039C, strain RIC1, active compounds read low",0.991
same,normalized growth,"locus YLR058C, strain SHM2 (second series), active compounds read low",1.01
same,normalized growth,"locus YLR085C, strain ARP6, active compounds read low",0.939
same,normalized growth,"locus YLR262C, strain YPT6, active compounds read low",0.968
same,normalized growth,"locus YML094W, strain GIM5, active compounds read low",0.975
same,normalized growth,"locus YMR219W, strain ESC1, active compounds read low",0.987
same,normalized growth,"locus YMR263W, strain SAP30, active compounds read low",0.962
same,normalized growth,"locus YNL128W, strain TEP1, active compounds read low",0.998
same,normalized growth,"locus YNL153C, strain GIM3, active compounds read low",1
same,normalized growth,"locus YNL298W, strain CLA4 (second series), active compounds read low",0.977
same,normalized growth,"locus YNL322C, strain KRE1, active compounds read low",0.992
same,normalized growth,"locus YNR030W, strain Alg12, active compounds read low",1
same,normalized growth,"locus YPL055C, strain LGE1, active compounds read low",0.936
same,normalized growth,"locus YPL241C, strain CIN2, active compounds read low",0.959
same,normalized growth,"locus YPR135W, strain CTF4, active compounds read low",0.994
